# Data from PubChem BioAssay (EPA / NIEHS).
# Results filed as inconclusive are left out. Calls of active or inactive are those of the source. How the source made its calls: active means hit-call score of the fitted dose curve at least 0.9, where 1 is the maximum; inconclusive means response in the unintended direction; inactive means score below 0.9.
# Legend:
# [1] = TOX21_p53_BLA_p2_viability: Viability Assessment in the Tox21 HCT-116 p53 Agonism Beta-lactamase Assay, Phase 2 (AID 2283591);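 further: compound exposure lasted 16 h at 37 °C; actives lower the ATP signal meaning cytotoxicity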
# Summary of the method: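 HCT116 p53-bla cells, 4000/well, dosed after 5 h plating (217-fold dilution of DMSO stocks) and incubated 16 h at 37C. Viability taken as cellular ATP by CellTiter-Glo luminescence after 30 min RT; signal loss marks cytotoxicity.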
# [2] = target: Cellular tumor antigen p53 (Homo sapiens) (UniProt P04637); assay: TOX21_p53_BLA_p2_ratio: Tox21 HCT-116 p53 Agonism Beta-lactamase Assay, Ratio, Phase 2 (AID 2283592)
# Summary of the method: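 Ratio endpoint: beta-lactamase cleavage of CCF4-AM, blue (460 nm) over green (530 nm). HCT116 reporter line; 16 h treatment, 37C; substrate 2 h RT.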
# [3] = TOX21_p53_BLA_p3_viability: Viability Assessment in the Tox21 HCT-116 p53 Agonism Beta-lactamase Assay, Phase 3 (AID 2283593);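 further: cells exposed to compound for 16 h before reading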
# Summary of the method: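 HCT116 cells, 4000/well, dosed 5 h after plating by pin transfer (217-fold dilution from DMSO stock) and incubated 16 h at 37C, 5% CO2. Viability read as ATP luminescence with CellTiter-Glo after 30 min at room temperature.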
# [4] = target: Cellular tumor antigen p53 (Homo sapiens) (UniProt P04637); assay: TOX21_p53_BLA_p3_ratio: Tox21 HCT-116 p53 Agonism Beta-lactamase Assay, Ratio, Phase 3 (AID 2283596)
# Summary of the method: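 Cells were seeded at 4000/well, rested 5 h at 37C, then dosed with DMSO compound solutions (217-fold dilution) for 16 h. CCF4-AM substrate was loaded for 2 h at room temperature, and the 460/530 nm emission ratio was fitted for gain of signal versus DMSO.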
# [5] = TOX21_p53_BLA_p5_viability: Viability Assessment in the Tox21 HCT-116 p53 Agonism Beta-lactamase Assay, Phase 5 (AID 2283600)
# Summary of the method: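 Luciferase-coupled ATP quantitation of cells treated for 16 h (37C, 5% CO2) with test chemicals delivered in DMSO via a 217-fold dilution; 4000 cells/well; reagent incubated 30 min at room temperature before luminescence reading.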
# [6] = TOX21_p53_BLA_p4_viability: Viability Assessment in the Tox21 HCT-116 p53 Agonism Beta-lactamase Assay, Phase 4 (AID 2283597);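 further: hits lower the luminescence signal meaning cytotoxicity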
# Summary of the method: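 Cytotoxicity was inferred from loss of CellTiter-Glo luminescence. HCT116 cells had been dosed with compounds after 5 h plating, incubated 16 h at 37C and 5% CO2, and exposed to the CCF4-AM substrate for 2 h.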
# [7] = target: Cellular tumor antigen p53 (Homo sapiens) (UniProt P04637); assay: TOX21_p53_BLA_p5_ratio: Tox21 HCT-116 p53 Agonism Beta-lactamase Assay, Ratio, Phase 5 (AID 2283599)
# Summary of the method: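 HCT-116 p53-bla cells (4000/well) plated 5 h, dosed with compound (217-fold DMSO dilution) for 16 h at 37 C; CCF4-AM substrate 2 h at room temperature. Activity is the 460/530 nm emission ratio (405 nm excitation), fitted in gain-of-signal direction versus DMSO.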
# [8] = target: Cellular tumor antigen p53 (Homo sapiens) (UniProt P04637); assay: TOX21_p53_BLA_p4_ratio: Tox21 HCT-116 p53 Agonism Beta-lactamase Assay, Ratio, Phase 4 (AID 2283601)
# Summary of the method: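 HCT-116 p53 beta-lactamase reporter cells (4000/well) preincubated 5 h, then compound (217-fold dilution of DMSO stock) for 16 h at 37C. CCF4-AM substrate added 2 h at room temperature; 460/530 nm emission ratio fitted upward versus DMSO.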
# [9] = Tanguay_ZF_120hpf_MORT_legacy: (Legacy) Oregon State University Tanguay Lab 120 Hour Post-fertilization zebrafish Assay for Mortality (AID 2283633)
# Summary of the method: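 Dechorionated Tropical 5D wild-type zebrafish embryos, one per well from 6 hpf, were statically exposed at 28C in the dark until 120 hpf (0.64% DMSO final). Mortality was scored as present/absent by brightfield microscopy, fitted positively versus DMSO.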
# [10] = Tanguay_ZF_120hpf_AXIS_legacy: (Legacy) Oregon State University Tanguay Lab 120 Hour Post-fertilization zebrafish Assay for Body Axis Malformation (AID 2283635)
# Summary of the method: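 Tropical 5D wild-type zebrafish embryos, dechorionated with pronase at 4 hpf, were placed singly in wells at 6 hpf and exposed statically to test chemical (0.64% DMSO final) at 28C until 120 hpf, then scored by brightfield for body axis defects.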
# [11] = Tanguay_ZF_120hpf_EYE_legacy: (Legacy) Oregon State University Tanguay Lab 120 Hour Post-fertilization zebrafish Assay for Eye Malformation (AID 2283636);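 further: binary presence or absence of eye malformation scored by brightfield in 120 hpf larvae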
# Summary of the method: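 5D wild-type embryos, pronase-dechorionated at 4 hpf; static exposure 6–120 hpf, 28C, dark; DMSO 0.64% final; 5uM trimethyltin chloride positive control. Binary eye-defect scoring at 120 hpf; dead embryos not scored.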
# [12] = Tanguay_ZF_120hpf_SNOU_legacy: (Legacy) Oregon State University Tanguay Lab 120 Hour Post-fertilization zebrafish Assay for Snout Malformation (AID 2283637)
# Summary of the method: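 Binary brightfield scoring of snout malformation at 120 hpf. Dechorionated 5D wild-type embryos, one per well, static exposure from 6 hpf at 28C, sealed and dark; final DMSO 0.64% (vol/vol), DMSO as baseline; 5uM trimethyltin chloride positive control.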
# [13] = Tanguay_ZF_120hpf_JAW_legacy: (Legacy) Oregon State University Tanguay Lab 120 Hour Post-fertilization zebrafish Assay for Jaw Malformation (AID 2283638)
# Summary of the method: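 Tropical 5D wild-type embryos, dechorionated with pronase at 4 hpf, were placed singly per well at 6 hpf and statically exposed at 28C until 120 hpf (0.64% DMSO final). Jaw malformation scored as present/absent by brightfield microscopy at 120 hpf, analyzed relative to DMSO.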
# [14] = Tanguay_ZF_120hpf_PE_legacy: (Legacy) Oregon State University Tanguay Lab 120 Hour Post-fertilization zebrafish Assay for Pericardial Edema (AID 2283640)
# Summary of the method: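 Tropical 5D wild-type zebrafish embryos were exposed statically to 120 hpf at 28C, sealed and foil-covered, in 0.64% DMSO final. Pericardial edema was scored present/absent by brightfield microscopy; dead embryos were not scored.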
# [15] = Tanguay_ZF_120hpf_BRAI_legacy: (Legacy) Oregon State University Tanguay Lab 120 Hour Post-fertilization zebrafish Assay for Brain Malformation (AID 2283641)
# Summary of the method: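 Tropical 5D wild-type zebrafish embryos were exposed statically in sealed, foil-covered plates at 28C until 120 hpf, with 0.64% (vol/vol) final DMSO. Brain malformation was scored present/absent by brightfield microscopy, relative to DMSO baseline.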
# [16] = Tanguay_ZF_120hpf_SOMI_legacy: (Legacy) Oregon State University Tanguay Lab 120 Hour Post-fertilization zebrafish Assay for Somite Malformation (AID 2283647)
# Summary of the method: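 Tropical 5D wild-type zebrafish embryos, dechorionated with pronase at 4 hpf, were placed singly at 6 hpf and statically exposed until 120 hpf at 28C in 0.64% DMSO. Somite malformation was scored present/absent by brightfield microscopy versus DMSO.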
# [17] = Tanguay_ZF_120hpf_PFIN_legacy: (Legacy) Oregon State University Tanguay Lab 120 Hour Post-fertilization zebrafish Assay for Pectoral Fin Malformation (AID 2283648);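 further: each larva judged yes or no for fin defect by brightfield with dead larvae skipped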
# Summary of the method: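 Binary pectoral fin malformation call at 120 hpf by brightfield microscopy; 5D wild-type zebrafish, chorion removed at 4 hpf, one embryo per well from 6 hpf, static exposure at 28C; DMSO (0.64% final) as baseline.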
# [18] = Tanguay_ZF_120hpf_CFIN_legacy: (Legacy) Oregon State University Tanguay Lab 120 Hour Post-fertilization zebrafish Assay for Caudal Fin Malformation (AID 2283649)
# Summary of the method: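 Tropical 5D wild-type embryos, dechorionated with pronase at 4 hpf, were placed singly in wells at 6 hpf and statically exposed to compound at 28C until 120 hpf (0.64% DMSO). Caudal fin malformation was scored present/absent by brightfield microscopy.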
# [19] = Tanguay_ZF_120hpf_PIG_legacy: (Legacy) Oregon State University Tanguay Lab 120 Hour Post-fertilization zebrafish Assay for Pigmentation Malformation (AID 2283650)
# Summary of the method: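 Brightfield scoring of pigmentation malformation at 120 hpf, recorded as binary present/absent per larva. Exposure: dechorionated 5D wild-type embryos, one per well, static from 6 hpf at 28C, final DMSO 0.64% (vol/vol). Dead embryos not scored.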
# Cellular tumor antigen p53 (Homo sapiens), sequence (P04637 whole entry, looked up): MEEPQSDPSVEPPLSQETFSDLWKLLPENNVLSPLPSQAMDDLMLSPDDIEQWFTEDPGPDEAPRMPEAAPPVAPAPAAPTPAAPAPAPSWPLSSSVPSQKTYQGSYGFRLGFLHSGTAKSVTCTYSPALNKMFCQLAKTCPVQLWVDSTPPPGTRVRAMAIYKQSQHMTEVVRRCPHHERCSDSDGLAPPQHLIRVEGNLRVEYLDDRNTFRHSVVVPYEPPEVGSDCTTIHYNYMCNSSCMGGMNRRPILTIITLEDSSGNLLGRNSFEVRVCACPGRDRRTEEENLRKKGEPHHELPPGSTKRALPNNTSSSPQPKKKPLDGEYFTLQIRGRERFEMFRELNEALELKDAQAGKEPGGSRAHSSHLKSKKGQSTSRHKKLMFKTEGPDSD
structure (smiles),measurement,setting,value
O=c1ssc(Cl)c1Cl,outcome,[1],inactive
same,outcome,[2],inactive
same,AC50,[3],73.7 µM (active)
same,AC50,[4],61.2 µM (active)
same,outcome,[5],inactive
CO/N=C(/C(=O)OC)c1ccccc1COc1ccccc1C,outcome,[1],inactive
same,AC50,[2],27.1 µM (active)
same,outcome,[3],inactive
same,outcome,[4],inactive
same,outcome,[6],inactive
same,outcome,[7],inactive
same,outcome,[5],inactive
CC(C)(C)OOC(C)(C)C,outcome,[1],inactive
same,outcome,[2],inactive
same,outcome,[3],inactive
same,outcome,[4],inactive
same,outcome,[6],inactive
same,outcome,[7],inactive
same,outcome,[5],inactive
same,outcome,[8],inactive
same,outcome,[9],inactive
same,outcome,[10],inactive
same,outcome,[11],inactive
same,outcome,[12],inactive
same,outcome,[13],inactive
same,outcome,[14],inactive
same,outcome,[15],inactive
same,outcome,[16],inactive
same,outcome,[17],inactive
same,outcome,[18],inactive
same,outcome,[19],inactive
Cc1cccc(N)c1,outcome,[1],inactive
same,outcome,[2],inactive
same,outcome,[3],inactive
same,outcome,[4],inactive
same,outcome,[6],inactive
same,outcome,[7],inactive
same,outcome,[5],inactive
same,outcome,[9],inactive
same,outcome,[10],inactive
same,outcome,[11],inactive
same,outcome,[12],inactive
same,outcome,[13],inactive
same,outcome,[14],inactive
same,outcome,[15],inactive
same,outcome,[16],inactive
same,outcome,[18],inactive
same,outcome,[19],inactive
C=C(C)C(=O)OCC1CO1 (centres undefined),outcome,[1],inactive
same,outcome,[2],inactive
same,outcome,[3],inactive
same,outcome,[4],inactive
same,outcome,[6],inactive
same,outcome,[7],inactive
same,outcome,[5],inactive
same,outcome,[8],inactive
NNC(N)=S,outcome,[1],inactive
same,outcome,[2],inactive
same,outcome,[3],inactive
same,outcome,[4],inactive
same,outcome,[6],inactive
same,outcome,[7],inactive
same,outcome,[8],inactive
c1ccc2c(c1)sc1ccccc12,outcome,[1],inactive
same,outcome,[2],inactive
same,outcome,[3],inactive
same,outcome,[4],inactive
same,outcome,[6],inactive
same,outcome,[7],inactive
same,outcome,[5],inactive
same,outcome,[8],inactive
COC(N)=O,outcome,[1],inactive
same,outcome,[2],inactive
same,outcome,[3],inactive
same,outcome,[6],inactive
same,outcome,[7],inactive
same,outcome,[8],inactive
CCOP(=S)(NC(C)C)Oc1ccccc1C(=O)OC(C)C (centres undefined),outcome,[1],inactive
same,outcome,[2],inactive
same,outcome,[3],inactive
same,AC50,[6],33.5 µM (active)
same,outcome,[7],inactive
same,outcome,[5],inactive
COP(=O)(O)OC,outcome,[1],inactive
same,outcome,[2],inactive
same,outcome,[3],inactive
same,outcome,[4],inactive
same,AC50,[5],85.6 µM (active)
O=NN1CCCC1,outcome,[1],inactive
same,outcome,[2],inactive
same,outcome,[3],inactive
same,outcome,[4],inactive
same,outcome,[7],inactive
same,outcome,[5],inactive
